Assay results reported in PubChem BioAssay AID1117319 (Southern Research Institute, 2015).
“And” between values parts separate entries of the source, which are not always exact repeats. Identical values can stand only once. Out of some 260,000 compounds screened, about 1,500 (0.58%) were called active. Inconclusive results (about 5%) are left out. The list is a sample of the results. Potency and affinity values are given separately. Unmarked numbers belong to inactive results.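 How the source made its calls: active means inhibition above a set limit at one or more doses, reproduced on every date tested; inconclusive means results disagree between test dates, or hit never tested in dose response; inactive means the rest.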

What follows are compounds tested against Virion infectivity factor (Human immunodeficiency virus type 1 group M subtype B (isolate BH10)) + Virion infectivity factor (Human immunodeficiency virus type 1 group M subtype B (isolate BRU/LAI)) + Virion infectivity factor (Human immunodeficiency virus type 1 group M subtype B (isolate PCV12)) + Virion infectivity factor (Human immunodeficiency virus type 1 group M subtype B (isolate HXB2)) + DNA dC->dU-editing enzyme APOBEC-3G (Homo sapiens) (UniProt P69720+P69721+P69722+P69723+Q9HC16) (assay: HIV-1 Vif–A3G interaction blockers – biochemical, TR-FRET, GST-Vif 1-94, biotin-A3G peptide, dose response retest, primary screen (AID 1117319;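 further: Vif residues 1-94 fused to GST binding biotinylated APOBEC3G peptide 110-148; 0% = full assay without inhibitor and 100% = GST in place of GST-Vif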)). Conditions: TR-FRET GST-Vif / biotin-A3G peptide binding; hits give high values.

Compound	inhibition
Cc1nnc(SCCn2c(N3CCCCC3)nc3c2c(=O)[nH]c(=O)n3C)s1	0.62%
CCOc1ccccc1CNC(=O)Cn1c(=O)oc2ccccc21	72.4%
COc1ccccc1CNC(=O)CCn1c(=O)oc2ccccc21	0.68%
O=C(Nc1ccccc1N1CCOCC1)c1ccc2c(c1)OCCO2	-3.74%
CC(OC(=O)/C=C/c1ccc2ccccc2n1)C(=O)N(C)c1ccccc1 (stereo not drawn)	1.44%
Cc1ccc(Cn2nnnc2CN2CCC(O)(c3ccccc3F)CC2)cc1	20%
CCCCCCCCS(=O)CCC(=O)O (stereo not drawn)	11.3%
CCCCCCCCCCCCC(=O)CCCCC(=O)O	-6.1%
O=C1CC(N2CCN(c3ccc(C(=O)c4ccc(F)cc4)cc3)CC2)C(=O)N1 (stereo not drawn)	28.2%
CC(C)(C)NC(=O)c1sccc1C(=O)O	9.39%
Cc1ccc(C)n1-c1ccsc1C(=O)CC#N	22.9%
O=C(CNC(=O)c1cccc(Cl)c1)NCCCSc1ccccc1	-1.26%
Nc1nc(N)c2cc(Sc3ccc(Cl)cc3)ccc2n1	-22.4%
Cc1cc(-c2ccccc2)n(-c2ccccc2)n1	3.24%
Cc1cc(-c2ccco2)n(CC(=O)O)n1	5.45%
COc1ccc(NC(=S)NCCc2ccccc2)c(OC)c1	18.1%
COc1ccc(NC(=S)NCCc2c[nH]c3ccccc23)c(OC)c1	20.9%
COc1cc(OC)cc(C(=O)N2CCCC(c3nc(-c4ccc(C)o4)no3)C2)c1 (stereo not drawn)	32.4%
COc1cccc(CN2CC(C(=O)N(C)CCCC3CCCC3)CCC2=O)c1 (stereo not drawn)	-1.28%
Cc1ccc2[nH]c(=O)c(C(c3nnnn3C3CCCC3)N3CCCc4ccccc43)cc2c1 (stereo not drawn)	16.5%
CCC(C)(C)n1nnnc1C(c1cc2cc(OC)ccc2[nH]c1=O)N1CCc2ccccc21 (stereo not drawn)	3.72% and -1.49%

Compound	inhibition
O=c1cc(CSc2nnc(Nc3ccccc3F)s2)nc2sccn12	-10.7%
COc1cc(C(=O)NCC(c2ccco2)N2CCCC2)ccc1OCc1ccccc1 (stereo not drawn)	3.67%
COc1ccccc1C(CNC(=O)c1ccc(OCc2c(C)noc2C)cc1)N1CCCC1 (stereo not drawn)	7.05%
Cc1ccc(NC(=O)COC(=O)CN2CCSC2=O)cc1Cl	7.83%
Cc1ccc(/C=N/N=C/c2ccc(C)cc2)cc1	1.03%
Cc1ccc(/C=C2/CNC/C(=C/c3ccc(C)cc3)C2=O)cc1	4.14%
Cc1nc2ccccc2n1CCN1CCOCC1	-1%
COC(=O)c1nn(-c2ccc(Oc3ccccc3)cc2)c(=O)cc1O	2.63%
Nc1ccc(S(=O)(=O)N2CCOCCOCCOCCOCCOCC2)cc1	1.81%
C=C(C)C(=O)OCC(=O)NCc1ccccc1	-3.45%
Oc1ccccc1/C=N/NC1=NCCCCC1	-2.42%
Oc1ccc(/C=N/NC2=NCCCCC2)cc1	27.5%
O=C(O)c1cccc(S(=O)(=O)Nc2cccc(S(=O)(=O)N3CCCCCC3)c2)c1	4%
Cc1cccc(N(Cc2ccccc2F)S(C)(=O)=O)c1	22.4%
COc1ccc(C2=Nc3cccc4cccc(c34)N2)cc1	-2.87%
CC(C)C1=Nc2cccc3cccc(c23)N1	-3.35%
c1coc(C2=Nc3cccc4cccc(c34)N2)c1	8.06%
Fc1ccc(C2=Nc3cccc4cccc(c34)N2)cc1	-0.82%
CC(=O)c1ccc(NC(=O)CCCN2C(=O)/C(=C/C(C)=C/c3ccccc3)SC2=S)cc1	4.61%
CC(=C\c1ccccc1)/C=C1/SC(=O)N(CCCC(=O)Nc2ccc(C(=O)O)cc2)C1=O	0.71%
CC(=C\c1ccccc1)/C=C1/SC(=S)N(CCCC(=O)O)C1=O	2.05%

Compound	inhibition
CC(=C\c1ccccc1)/C=C1/SC(=S)N(CCC(=O)O)C1=O	-2.12%
CC1=C(C(=O)N(C)C)C(c2cccs2)NC(=O)N1 (stereo not drawn)	4.4%
O=C(CS(=O)(=O)c1ccc(F)cc1)N1CCN(c2ccccc2)CC1	-1.09%
c1ccc(Nc2ccccc2)cc1	-0.33%
Cc1ccc(Nc2ccccc2)cc1	6.07%
Cc1cc(NC(=O)CSc2nnc(C)n2-c2ccccc2)no1	1.46%
COc1ccc2c(c1)O[C@H](c1ccc3c(c1)OCO3)[C@@H](OC(=O)N[C@H]1CCCc3ccccc31)C2=O	4.66%
COC(=O)[C@@H](NC(=O)O[C@H]1C(=O)c2ccc(OC)cc2O[C@@H]1c1ccc2c(c1)OCO2)C(C)C	12.9%
CC(OC(=O)CCc1nc2ccccc2[nH]c1=O)C(=O)c1ccccc1 (stereo not drawn)	6.75%
CC1Cc2ccccc2N1Cc1nc2cc(Cl)ccc2c(=O)[nH]1 (stereo not drawn)	7.91%
COC(=O)c1ccc2c(=O)[nH]c(CN3c4ccccc4CC3C)nc2c1 (stereo not drawn)	8.14%
O=C(Cn1cnc2ccccc21)NCCCN1CCOCC1	-5.55%
O=C(NNS(=O)(=O)c1ccccc1[N+](=O)[O-])c1ccc(F)cc1	-0.91%
O=C1NC(=O)/C(=C\c2ccc(Sc3ccc(Cl)cc3)o2)N1	21.1%
O=C1NC(=O)/C(=C/c2ccc(N3CCOCC3)o2)N1	12.2%
Cc1nnc(SCC(=O)NNC(=O)c2ccco2)n1-c1ccccc1	6.15%
Cc1cccc(N2CC(C(=O)Nc3ccccc3N3CCOCC3)CC2=O)c1C (stereo not drawn)	-2.77%
CCn1c(SCC(=O)Nc2cc(C)on2)nnc1-c1ccccc1	-1.57%
CCCCn1c(SCC(=O)Nc2cc(C)on2)nnc1-c1cccnc1	-3.02%
CCc1nc(SCC(=O)c2ccccc2)c2c(=O)n(C)c(=O)n(C)c2n1	-11.9%
CC1(c2ccc([N+](=O)[O-])cc2)NC(=O)N(CC(=O)Nc2cccnc2Cl)C1=O (stereo not drawn)	-4.51%
